Source: PubChem BioAssay (several laboratories)
An excerpt weighted towards active compounds, which were near 9.6% of everything screened.
Lmaj promast: Leishmania major promastigote growth inhibition | Leishmania major promastigotes, resazurin fluorescence viability | AID 1063 | inhibition, % at 10 µM | 200,000 compounds, 9% hits; in the data active means inhibition above about 50%;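 further: promastigotes grown with compound for 44 hours at 28 °C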
HCT116 bCat-KO: beta-catenin-lacking colon tumor cell growth suppression | HCT116 beta-catenin knockout viability, CellTiter-Glo, 60 h; active compounds read low | viability, % at 10 µM | 140,000 compounds, 1.5% hits;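 active means viability at or under a set limit, the compound median less 4 SD, cut at about 6% in these data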
Autophagy HCS: alters autophagy in cells; MEF GFP-LC3 puncta imaging; test concentration mostly 10 µM; calls only at 10 µM (by protocol); 190,000 compounds, 0.98% hits; AID 463193;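 active means percentage of spot-positive cells more than 3 SD above its plate mean, without a fluorescence outlier flag or 80% toxicity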
Insulin prom inh: TRM-6 insulin promoter activity inhibition. TRM-6 cells (human fetal islet line), insulin promoter-eGFP reporter, imaging; reporter expression induced with tamoxifen. inhibition, % at 2 µM. 130,000 compounds, 0.9% hits;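 active means inhibition above the mean plus 3 SD, with well images judged a real hit on visual review, cut at about 60% in these data, passing the limit was not always enough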
PTEN del growth: PTEN-deleted cell growth suppression; HCT116 PTEN-null viability, CellTiter-Glo, 60 h; active compounds read low; viability, % at 10 µM; 140,000 compounds, 1.2% hits; AID 827;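 active means viability at or below a set limit, 4 SD under the median of all tested compounds, cut at about 3.7% in these data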;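 further: PTEN knockout HCT116 line with beta catenin targeted HCT116 as companion control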
Ins promoter up: MIN6 insulin promoter up-regulation. z-score at 5 µM. MIN6 insulin promoter-GFP reporter, high-content imaging; active compounds read high. 190,000 compounds, 0.3% hits;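 active means z-score above 3 at 5 µM with at least 500 cells counted in the well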
Each line names hits and unclear results; the compound was inactive in the other large screens.

O=C(C1CCN(c2nnc(-n3cccc3)s2)CC1)N1CCOCC1	Insulin prom inh 100
CCOC(=O)N1CCC(N2CCN(c3cc(C)ccc3C)CC2)CC1	Lmaj promast 95
N#C/C(=C\C=C\c1ccccc1[N+](=O)[O-])C(=O)NC1CCCCC1	Lmaj promast 91 (no result: HCT116 bCat-KO, Insulin prom inh, PTEN del growth)
COc1ccc(C(C(=O)NC2CCCC2)N(C(=O)c2ccoc2C)c2ccc(C)cc2)cc1 (centres undefined)	none
CC1CCN(CC(=O)Nc2cccc(C(=O)Nc3cccc(C(F)(F)F)c3)c2)CC1	Lmaj promast 82
O=C1C=C(c2ccccc2)C(=O)N1Nc1ccccc1	none
C/C(CC(=O)Nc1cccnc1)=N\NC(=O)C(=O)Nc1cccc(C)c1	Autophagy HCS active
O=C(Nc1ccccc1)c1cc(S(=O)(=O)N2CCSCC2)ccc1Cl	Lmaj promast 52.7
O=C(COc1ccc(Cl)cc1Cl)NC(=O)N1CCOCC1	none (no result: Insulin prom inh, Ins promoter up)
COc1cccc(CC2(CO)CCCN(Cc3cnn(-c4ccccc4)c3)C2)c1 (centres undefined)	Lmaj promast 90 (no result: HCT116 bCat-KO, Insulin prom inh, PTEN del growth)
N#CC1=C(N)NC(SCC(=O)Nc2ccc(Br)cc2)=C(C#N)C12CCCCC2	Lmaj promast 84
c1ccc(-c2ccccc2OCCCCN2CCCCCC2)cc1	Lmaj promast 99 (no result: HCT116 bCat-KO, PTEN del growth)
O=C(OCCOCCN=C1NS(=O)(=O)c2ccccc21)c1ccncc1	none
C#CCNC(=O)C1=C[C@H](C2CCCCC2)C[C@H](OCCCCO)O1	none (no result: HCT116 bCat-KO, Insulin prom inh, PTEN del growth)
Cc1ccc(CC(=O)N(Cc2ccccc2)c2ccccn2)cc1	none (no result: HCT116 bCat-KO, Insulin prom inh, PTEN del growth)
CCN(CC)CCN1C(=O)c2oc3ccccc3c(=O)c2C1c1ccccc1 (centres undefined)	Ins promoter up 3.7
CCCCNC(=S)N(C)/N=C/c1sc(N2CCCCC2)nc1-c1cccs1	Lmaj promast 96
CC(C)CCOc1cccc(OCC(=O)NC2CCS(=O)(=O)C2)c1 (centres undefined)	none
CCCCOc1ccc(C(C)NC(=O)CCS(=O)(=O)Cc2ccc(Cl)cc2)cc1 (centres undefined)	none
O=C(NCc1ccco1)C(c1cccs1)N(Cc1ccccc1)C(=O)Cn1nnc2ccccc21 (centres undefined)	none (no result: Insulin prom inh, Ins promoter up)
CCN(CC)C(=O)C(=O)c1cccn1-c1ccccc1C#N	Insulin prom inh 100
c1cnc2ccc(C(c3nnnn3C3CCCCC3)N3CCCCC3)cc2c1 (centres undefined)	none
Cc1ncc([N+](=O)[O-])n1CC(=O)NC1CCCCC1	Lmaj promast 83
Cc1cccc(C)c1NC(=S)NC(C)CCc1ccccc1 (centres undefined)	Lmaj promast 60.5 (no result: Insulin prom inh)
O=C(NNC(=S)NC1CCCCC1)c1cccs1	none
NC(N)=N/N=C/c1ccc2cccc(OCc3ccccc3)c2n1	none (no result: Lmaj promast, HCT116 bCat-KO, Autophagy HCS, Insulin prom inh, PTEN del growth)
CCn1cc([N+](=O)[O-])c(C(=O)N2N=C(c3ccc4ccccc4c3)CC2c2cc(Br)ccc2O)n1 (centres undefined)	Lmaj promast 100, HCT116 bCat-KO 2.4, PTEN del growth 3.2 (no result: Ins promoter up)
CCSc1ccc2cc(OC)ccc2[n+]1CC	Lmaj promast 83.7 (no result: HCT116 bCat-KO, Insulin prom inh, PTEN del growth)
Cc1ccc(-n2cc(CN3CCC(O)(c4ccccn4)CC3)c(-c3ccc(F)cc3)n2)cc1	Lmaj promast 73 (no result: HCT116 bCat-KO, Insulin prom inh, PTEN del growth)
C=CCN1C(=O)/C(=C\c2ccc(Oc3nc(N4CCOCC4)nc(N4CCOCC4)n3)c(OC)c2)SC1=S	Lmaj promast 53.8 (no result: HCT116 bCat-KO, PTEN del growth, Ins promoter up)
CCN(CC)c1cc2nonc2c2nonc12	none (no result: Insulin prom inh)
CSCCOC(=O)COc1ccc(/C=N/NC(=O)c2c(Cl)cnn2C)cc1	none (no result: Lmaj promast, HCT116 bCat-KO, Autophagy HCS, Insulin prom inh, PTEN del growth)
COc1ccc(Nc2nc(-c3cc4cccc(OC)c4oc3=O)cs2)cc1	none
O=C(O)c1cc2c([nH]c1=O)CCCC2	none
CN(Cc1ccc(Cl)s1)C(=O)CCl	Lmaj promast 84 (no result: HCT116 bCat-KO, Insulin prom inh, PTEN del growth)
O=C(NC1CCCCCC1)C(=S)NCCc1ccccc1	none (no result: HCT116 bCat-KO, Insulin prom inh, PTEN del growth)
CC1(C)CC(=O)C(C=NCCN2CCN(C3CC(=O)N(c4ccc(Cl)c(Cl)c4)C3=O)CC2)=C(O)C1 (centres undefined)	none (no result: HCT116 bCat-KO, Insulin prom inh, PTEN del growth)
Cc1cc(Cl)cc(C)c1OCCCCN1CCOCC1	Lmaj promast 100
COc1ccc(C(C)=O)cc1CSc1nc2ccccc2o1	HCT116 bCat-KO 1.1, PTEN del growth 1.0 (no result: Ins promoter up)
O=c1c(-c2ccccc2)c(O)nc(SCCN2CCOCC2)n1-c1ccccc1	none
CCCC(=O)c1ccc(N2CCN(C(=O)c3ccc(Br)cc3)CC2)c(F)c1	none (no result: Insulin prom inh)
